Among the test systems are NCI-H23 lung; NCI-H226 lung; NCI-H322M lung; HOP-62 NSCLC; NCI-H460 lung; HOP-92 NSCLC; NCI-H522 lung; A549/ATCC NSCLC; 786-0 renal; COLO 205 colon.
Holding throughout (assay): NCI-60 one-dose screen, 48 h (100 = growth as untreated, 0 = no growth, -100 = all killed)
Common to all, as to details: 10 µM unless noted

Compounds without any hit were thinned out: in the full panel of roughly 83,000, 20% have a hit.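 Activity criterion: percent growth below 10, measured after cells in 96-well plates were exposed to a single compound concentration for 48 hours.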 Unmarked numbers belong to inactive results. Calls of active or inactive are those of the source.

As for `CCCCC[C@H]1CC=C2C(=O)C=C[C@@H]2CC=CCCCC(=O)O[C@@H](CCCCC)CC=C2C(=O)C=C[C@@H]2CC=CCCCC(=O)O[C@@H](CCCCC)CC=C2C(=O)C=C[C@@H]2CC=CCCCC(=O)O1`, the growth is -16.4% [8.75 µM] (active) in the test on NCI-H23 lung; 6.47% [8.75 µM] (active) in the test on NCI-H226 lung; 17.9% [8.75 µM] with NCI-H322M lung; -10.6% [8.75 µM] (active) in the test on HOP-62 NSCLC; 0.981% [8.75 µM] (active) in the test with NCI-H460 lung; -47.7% [8.75 µM] (active) in the test on HOP-92 NSCLC. The growth with NCI-H522 lung is -48.5% [8.75 µM] (active); in the test with A549/ATCC NSCLC, -29.7% [8.75 µM] (active); with 786-0 renal it was -48.7% [8.75 µM] (active).

Turning to `Cc1cc(N2CCCC2)nc(N(CCNc2ccnc3cc(Cl)ccc23)Cc2ccco2)n1`, the growth in the test with NCI-H23 lung is 9.57% (active); in the test with NCI-H226 lung, 24.9%; with NCI-H322M lung, 19.7%; with HOP-62 NSCLC it was 43.3%; in the test with NCI-H460 lung, 15.8%; in the test with HOP-92 NSCLC it was -15% (active). Also, the growth with NCI-H522 lung was 49.9%; in the test on A549/ATCC NSCLC, 48%; with 786-0 renal, 4.55% (active).

As for `COc1ccc(NC(=O)c2ccc3c(c2)nc(-c2cc4ccccc4[nH]c2=O)n3-c2cc(C(C)(C)C)[nH]n2)cc1`, the growth is 90.4% with NCI-H23 lung; 99% in the test on NCI-H226 lung; 91.7% in the test on NCI-H322M lung; 98.7% in the test on HOP-62 NSCLC; 97.4% in the test with NCI-H460 lung; 90.8% in the test with HOP-92 NSCLC. The growth was 72.8% with NCI-H522 lung, 93.7% in the test with A549/ATCC NSCLC and 92.4% in the test on 786-0 renal.

For the compound `Nc1c(C(=O)Nc2c(Cl)cccc2Cl)sc2nc3c(cc12)C(=O)CCC3`, the growth is 48.5% with NCI-H23 lung; 71.2% in the test on NCI-H226 lung; 56.7% in the test on NCI-H322M lung; 30.7% in the test with HOP-62 NSCLC; 12.9% with NCI-H460 lung; 42.6% in the test on HOP-92 NSCLC. In addition, the growth in the test on NCI-H522 lung was 6.59% (active); with A549/ATCC NSCLC, 38%; with 786-0 renal, 29%.

Regarding `Cc1nn2c(-c3nc4cc(Cl)c(Cl)cc4[nH]3)c(-c3ccc(F)cc3)nc2s1`, the growth in the test with NCI-H23 lung was 55.8%; in the test with NCI-H226 lung, 4.31% (active); with NCI-H322M lung, -20% (active); in the test with HOP-62 NSCLC, -36.8% (active); with NCI-H460 lung it was -13.4% (active); with HOP-92 NSCLC it was -7.53% (active). Also, the values for the growth in the test on NCI-H522 lung, in the test on A549/ATCC NSCLC and in the test with 786-0 renal were 65.2%, 5.51% (active) and -79.5% (active), respectively.

Turning to `CCN1CCN(c2nc(C)cc(N(CCCNc3ccnc4cc(Cl)ccc34)Cc3ccco3)n2)CC1`, the growth was 62.2% in the test on NCI-H23 lung; 86.4% in the test on NCI-H226 lung; 63.5% in the test on NCI-H322M lung; 52.1% with HOP-62 NSCLC; 39.9% with NCI-H460 lung; 65.3% in the test with HOP-92 NSCLC. Further, the results for the growth with NCI-H522 lung, in the test on A549/ATCC NSCLC and in the test on 786-0 renal were 71.6%, 50.4% and 64.8%, respectively.

For the compound `CC(C)(C)c1ccc(OCCCCCCCN2CCNCC2)cc1`, the growth was 51.9% in the test with NCI-H23 lung; 70.3% in the test with NCI-H226 lung; 53.6% with NCI-H322M lung; 54% in the test with HOP-62 NSCLC; -14.9% (active) with NCI-H460 lung; 33.3% in the test with HOP-92 NSCLC. For the same compound, the growth in the test with NCI-H522 lung was 72.9%; in the test with A549/ATCC NSCLC, 44.9%; with 786-0 renal, 23.9%.

As for `O=c1c(CNc2ccc(S(=O)(=O)Nc3nccs3)cc2)coc2ccccc12`, the growth in the test with NCI-H23 lung was 110%; in the test on NCI-H226 lung, 96.1%; in the test with NCI-H322M lung, 87.6%; in the test on HOP-62 NSCLC, 98.7%; in the test with NCI-H460 lung, 102%; with HOP-92 NSCLC it was 80.1%. Moreover, the growth is 82.8% with NCI-H522 lung, 95.5% in the test on A549/ATCC NSCLC and 103% in the test with 786-0 renal.

For `NC(=O)NCC1CCCCC1`, the growth is 90.7% in the test with NCI-H23 lung; 102% with NCI-H226 lung; 104% in the test on NCI-H322M lung; 112% with HOP-62 NSCLC; 105% in the test on NCI-H460 lung; 114% in the test on HOP-92 NSCLC. For the same compound, the growth in the test on NCI-H522 lung is 93.3%; with A549/ATCC NSCLC, 109%; in the test with 786-0 renal, 101%; in the test with COLO 205 colon it was 111%.

For `CN(C)c1ccc(N=C2C=CC(=O)C=C2)cc1`, the growth in the test with NCI-H23 lung was 84.5%; in the test on NCI-H226 lung, 95.1%; with NCI-H322M lung it was 75%; in the test on HOP-62 NSCLC, 107%; with NCI-H460 lung, 97.1%; with HOP-92 NSCLC, 77.5%. Further, the growth was 72% in the test on NCI-H522 lung, 102% in the test with A549/ATCC NSCLC, 98.4% with 786-0 renal and 36.3% with COLO 205 colon.

Regarding `C/C(=N\NC(=O)C(C)SC(C)C(=O)N/N=C(\C)c1cccnc1)c1cccnc1` (stereo not drawn), the growth is 103% with NCI-H23 lung; 106% in the test on NCI-H226 lung; 104% with NCI-H322M lung; 106% in the test with HOP-62 NSCLC; 104% in the test on NCI-H460 lung; 114% with HOP-92 NSCLC. For the same compound, the growth is 77.4% in the test with NCI-H522 lung, 108% with A549/ATCC NSCLC and 115% in the test on 786-0 renal.

On to `COc1ccc(/C=C2\N=C(c3ccccc3)N(c3cc(OC)c(OC)cc3C(=O)N3N=C(C)CC3=O)C2=O)cc1`, for which the growth with NCI-H23 lung is 102%; in the test with NCI-H226 lung it was 90.1%; with NCI-H322M lung, 118%; in the test on HOP-62 NSCLC, 97%; in the test with NCI-H460 lung, 94.4%; in the test with HOP-92 NSCLC it was 78.2%. In addition, the growth with NCI-H522 lung is 82.6%; with A549/ATCC NSCLC, 104%; with 786-0 renal it was 98.9%.

For `COc1ccc2c(c1)c(-c1nc(-c3c[nH]c4ncccc34)cs1)cn2C`, the growth in the test on NCI-H23 lung is 71.8%; in the test with NCI-H226 lung, 80.6%; in the test with NCI-H322M lung it was 46.6%; in the test with HOP-62 NSCLC, 90.4%; with NCI-H460 lung it was 40.1%; in the test with HOP-92 NSCLC, 60.7%. For the same compound, the values for the growth with NCI-H522 lung, with A549/ATCC NSCLC and in the test with 786-0 renal were 77.9%, 81.7% and 70.1%, respectively.

On to `COC(=O)CNc1nc(N(C)O)nc(N(C)O)n1`, for which the growth in the test with NCI-H23 lung was 48.7%; with NCI-H226 lung, 61.3%; with NCI-H322M lung it was 54.6%; in the test on HOP-62 NSCLC, 34.2%; in the test on NCI-H460 lung, 17.7%; in the test on HOP-92 NSCLC, 35.2%. Moreover, the figures for the growth with NCI-H522 lung, in the test on A549/ATCC NSCLC and with 786-0 renal were 53.2%, 46.5% and 25.9%, respectively.

These data come from PubChem BioAssay (NCI).
